Screening results from PubChem.
PI5P4K alpha inh = qHTS for Inhibitors of phosphatidylinositol 5-phosphate 4-kinase (PI5P4K); PI5P4Kalpha enzyme, ADP-Glo luminescence, 60 min; active compounds read low; AID 652105, 2013; max response, %; 330,000 compounds, 1.2% hits; active = max response of -50% or lower; inconclusive = between -30% and -50%; inactive = -30% or higher; also: value at the top dose of about 77 µM; % is scaled to controls: 0 for no effect and ±100 for the full control effect
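Compounds were pin-transferred onto PI5P4Kalpha and substrate in HEPES pH 7.4 buffer with EGTA, CHAPS and 5% DMSO. ATP (5 microM final) started the reaction, which ran 60 minutes at room temperature before ADP-Glo detection.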
PGK inhibitor = qHTS Assay to Find Inhibitors of Phosphoglycerate Kinase | 380,000 compounds, 0.043% hits | Potency, µM (highest dose often 57.5 µM), without a hit: at the top dose activity change, negative = inhibition, actives largely listed as inhibitors | AID 602233, 2012 | Phosphoglycerate kinase, glycosomal (Trypanosoma brucei brucei), P07378 | PGK/GAPDH coupled, Kinase-Glo luminescence, 60 min; also: potency is read from the fitted curve at half-maximal effect; % is scaled to controls: 0 for no effect and ±100 for the full control effect; nearly all actives have a fitted effect of over 60% in size
Target sequence (P07378 whole entry, looked up): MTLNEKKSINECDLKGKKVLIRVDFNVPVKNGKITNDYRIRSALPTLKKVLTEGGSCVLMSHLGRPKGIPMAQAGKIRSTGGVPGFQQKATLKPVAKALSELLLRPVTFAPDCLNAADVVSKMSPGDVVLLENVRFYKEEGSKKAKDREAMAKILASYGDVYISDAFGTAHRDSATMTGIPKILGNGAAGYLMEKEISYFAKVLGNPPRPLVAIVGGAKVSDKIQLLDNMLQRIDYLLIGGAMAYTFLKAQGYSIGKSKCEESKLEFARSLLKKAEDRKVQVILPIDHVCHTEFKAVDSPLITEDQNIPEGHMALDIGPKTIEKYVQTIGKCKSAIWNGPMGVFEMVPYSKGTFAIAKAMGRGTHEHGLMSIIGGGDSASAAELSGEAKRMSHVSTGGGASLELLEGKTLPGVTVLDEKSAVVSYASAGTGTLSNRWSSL
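Recombinant glycosomal PGK reaction used 1,3-bisphosphoglycerate generated in-well by GAPDH (100nM final) in 100mM TEA pH 7.6, 5mM MgCl2, 0.01% Tween-20. After 60 minutes at room temperature, ATP was read by Kinase-Glo Plus luminescence end-point.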
PI4K2A inh = qHTS for small molecular inhibitors of PI4K2A; AID 1346378, 2018; 420,000 compounds, 0.13% hits; purified PI4K2A, ADP-Glo luminescence, 1 h; active compounds read low; activity change, negative = inhibition, % at 76.9 µM; Phosphatidylinositol 4-kinase type 2-alpha (Homo sapiens), Q9BTU6; in the data active = activity change below about -50%; inconclusive = mostly about -30% to -49%;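 also: -100% = wells without enzyme as full effect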
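ADP-Glo luminescence measured ADP generated by PI4K2A enzyme (4 ug/mL before mixing) with 1.2 mM PI substrate (pre-mix) and 300 microM ATP (pre-mix). Tris pH7.5 buffer with MgCl2, Triton X-100; 1 h reaction at ambient temperature.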
Tb PFK inh-1 = qHTS Assay to Find Inhibitors of T. brucei phosphofructokinase | Potency, µM (doses to about 57.5 µM), inactives show at the highest dose activity, negative = inhibition, usual class: inhibitors | 330,000 compounds, 0.17% hits | T. brucei PFK, ADP-Glo luminescence;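 also: potency is read from the fitted curve at half-maximal effect; 0% = uninhibited 1x PFK enzyme wells and -100% = no-enzyme wells; nearly all actives have a fitted effect of over 60% in size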
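Luminescent ADP detection (ADP-Glo, two-step: ATP depletion then ADP-to-ATP conversion for luciferase) reported PFK activity after 45 min room-temperature reaction of 1.25 nM enzyme with 0.5 mM F6P and 0.1 mM ATP at pH 8.0.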
Pin1 inhibitor = qHTS Assay to Find Inhibitors of Pin1; Peptidyl-prolyl cis-trans isomerase NIMA-interacting 1 (Homo sapiens), Q13526; 390,000 compounds, 0.009% hits; Pin1 FP peptide displacement, HiFluor488, 10 min; AID 504891, 2011; Potency, µM (highest dose often 115 µM), for the others: top-dose activity, negative = inhibition, usual class: inhibitors; active = well fitted inhibition curve with a large enough effect in the polarisation, with a control signal flat, not every such curve was filed as active; inconclusive = small, poorly fitted or top-dose-only effect, or effect the other way, or a change in a side signal; inactive = no such curve, though single readings can be large or run the other way; the % refers to the polarisation; also: potency is read from the fitted curve at half-maximal effect; % is scaled to controls: 0 for no effect and ±100 for the full control effect
Target sequence (Q13526 whole entry, looked up): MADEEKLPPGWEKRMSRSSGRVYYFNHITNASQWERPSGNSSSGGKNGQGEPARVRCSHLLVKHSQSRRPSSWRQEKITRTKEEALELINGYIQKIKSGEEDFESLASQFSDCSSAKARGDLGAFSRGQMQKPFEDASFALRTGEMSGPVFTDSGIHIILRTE
TbPFK ATP = Tb PFK orthogonal confirmatory assay using ATP depletion (Kinase-Glo Plus) as an alternative measure of Tb PFK activity: Hit Validation. Potency, µM (doses to about 57.5 µM), inactives show at the top dose inhibition. Tb PFK enzyme, ATP depletion, Kinase-Glo Plus luminescence. shares compounds with Tb PFK inh-1. 1,100 compounds, 47% hits; calls by dose curve; also: potency is read from the fitted curve at half-maximal effect; nearly all actives have a fitted effect of over 60% in size
Tb PFK inh-2 = Inhibitors of T. brucei phosphofructokinase: Hit Validation; Potency, µM (series often up to 57.5 µM), without a hit: top-dose activity change, negative = inhibition, hits mostly inhibitors; AID 504637, 2011; purified T. brucei PFK, ADP-Glo luminescence, 45 min; 1,100 compounds, 41% hits; shares compounds with Tb PFK inh-1;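 also: potency is read from the fitted curve at half-maximal effect; plate controls were full PFK enzyme control for no effect and no enzyme control for full effect; nearly all actives have a fitted effect of over 60% in size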
Starred values were filed as active, the others as inactive; [ ] = another dose, or the depositor's remark. This excerpt belongs to a sample that is enriched for hits. Unless noted, calls follow the shape of the dose curve; as a rule, active = well fitted curve in the direction sought with a large enough effect; inconclusive = small, poorly fitted or top-dose-only effect, or another doubt; inactive = no such curve, though single readings can be large; an effect the other way counts as inactive or inconclusive.

How did O=[N+]([O-])c1ccc(CSc2nnc(-c3cnccn3)o2)cc1 do in these assays?
PI5P4K alpha inh: -5; PGK inhibitor: 5%; PI4K2A inh: 4; Tb PFK inh-1: 24µM*; Pin1 inhibitor: -1%; TbPFK ATP: inconclusive; Tb PFK inh-2: inconclusive

Results for Cc1ccc(CN2C3CCCC2CC(NC(=S)NCc2ccccc2)C3)cc1 (stereo not drawn) ?
PI5P4K alpha inh: 3; PGK inhibitor: 4%; PI4K2A inh: -2; Tb PFK inh-1: 7%; Pin1 inhibitor: 3%

Results for Cn1c(Oc2ccccc2NCc2cc(Br)ccc2O)cc(=O)n(C)c1=O ?
PI5P4K alpha inh: 0; PGK inhibitor: inactive; PI4K2A inh: 2; Tb PFK inh-1: inconclusive; Pin1 inhibitor: 1%; TbPFK ATP: 19µM*; Tb PFK inh-2: 13µM*

How did O=c1c2c([N+](=O)[O-])cc([N+](=O)[O-])cc2sn1Cc1ccccc1 do in these assays?
PI5P4K alpha inh: -80*; PGK inhibitor: -5%; PI4K2A inh: -7; Tb PFK inh-1: 2.7µM*; Pin1 inhibitor: 1%; TbPFK ATP: inconclusive; Tb PFK inh-2: 21µM*

Results for Cc1ccc(NC(=O)Cn2cc(C(=O)c3ccccc3)c3ccccc32)cc1 ?
PGK inhibitor: 16%; PI4K2A inh: 1; Pin1 inhibitor: 55%

How did Cc1cccc(N2CCN(C(=S)c3ccc([N+](=O)[O-])cc3)CC2)c1 do in these assays?
PI5P4K alpha inh: -14; PGK inhibitor: -6%; PI4K2A inh: -5; Tb PFK inh-1: inconclusive; Pin1 inhibitor: 5%; TbPFK ATP: 24µM*; Tb PFK inh-2: inconclusive

Results for Clc1ccc(CSC2=NCCCN2)cc1Cl ?
PI5P4K alpha inh: 3; PGK inhibitor: -4%; PI4K2A inh: -20; Tb PFK inh-1: 5.4µM*; Pin1 inhibitor: inconclusive; TbPFK ATP: 11µM*; Tb PFK inh-2: 21µM*

What do the screens show for `CCc1ccc(C2CCNCC2)cc1`?
PI4K2A inh: 1

How did CN1C(=O)NC(=O)/C(=C/c2ccc(C(=O)O)cc2)C1=O do in these assays?
PI5P4K alpha inh: inconclusive; PGK inhibitor: -5%; PI4K2A inh: -8; Tb PFK inh-1: 6%; Pin1 inhibitor: -3%

What do the screens show for `CCOCCOC(C)=O`?
PI4K2A inh: inactive

Results for CCN(CC)C(=O)c1ccc(NC(=O)COc2ccc([N+](=O)[O-])cc2Cl)cc1 ?
PI5P4K alpha inh: 0; PGK inhibitor: inactive; PI4K2A inh: 0; Tb PFK inh-1: -4%; Pin1 inhibitor: -2%

Results for Nc1cc(N)cc(C(=O)Nc2ccc3c(c2)C(=O)NC3=O)c1 ?
PI5P4K alpha inh: -21; PGK inhibitor: inactive; PI4K2A inh: -1; Tb PFK inh-1: inconclusive; Pin1 inhibitor: 4%; TbPFK ATP: inconclusive; Tb PFK inh-2: inconclusive

Results for COc1cc(OC)cc(C(=O)Nc2nc(-c3nnn(-c4ccc(C)cc4)c3C)ns2)c1 ?
PGK inhibitor: 6%; PI4K2A inh: -5; Pin1 inhibitor: 20%

Results for CC(C)(CS(=O)(=O)[O-])NC(=O)CC[N+](C)(C)CCO ?
PI5P4K alpha inh: inconclusive; PGK inhibitor: 2.2µM*; PI4K2A inh: -21; Tb PFK inh-1: 0.67µM*; TbPFK ATP: 0.24µM*; Tb PFK inh-2: 0.43µM*

What do the screens show for `O=C(NNC(=O)c1ccccc1O)c1cc2ccccc2o1`?
PI5P4K alpha inh: -19; PGK inhibitor: 6%; PI4K2A inh: -6; Tb PFK inh-1: inconclusive; Pin1 inhibitor: -1%; TbPFK ATP: -29%; Tb PFK inh-2: inconclusive

What do the screens show for `Cc1nn(C)cc1/C=N\NC(=O)c1ccc(Cn2cc(Cl)cn2)cc1`?
PI5P4K alpha inh: -1; PGK inhibitor: -3%; PI4K2A inh: -2; Tb PFK inh-1: 27µM*; Pin1 inhibitor: 2%; TbPFK ATP: 9.5µM*; Tb PFK inh-2: inconclusive

How did CCOc1cc(/C=C\[N+](=O)[O-])ccc1OCC(=O)Nc1ccccc1C do in these assays?
PI5P4K alpha inh: inconclusive; PGK inhibitor: 8%; PI4K2A inh: -1; Tb PFK inh-1: inconclusive; Pin1 inhibitor: 2%; TbPFK ATP: -29%; Tb PFK inh-2: inconclusive

How did Cc1ccc(C(=O)Nc2cccc3[nH]c(C(F)(F)F)nc23)cc1 do in these assays?
PI5P4K alpha inh: -1; PGK inhibitor: -8%; PI4K2A inh: -10; Tb PFK inh-1: inconclusive; Pin1 inhibitor: -1%; TbPFK ATP: inconclusive; Tb PFK inh-2: inconclusive

What do the screens show for `COc1cc(C2c3cc4c(c(O)c3CC3COC(=O)C32)OCO4)cc(OC)c1O` (stereo not drawn)?
Pin1 inhibitor: 15%

Results for Cc1ccc(NC(=O)C(=O)NNC(=O)c2cccs2)cc1 ?
PI5P4K alpha inh: -4; PGK inhibitor: 1%; PI4K2A inh: 1; Tb PFK inh-1: inconclusive; Pin1 inhibitor: -23%; TbPFK ATP: -22%; Tb PFK inh-2: inconclusive

What do the screens show for `O=C(NCCN1CCOCC1)c1ccc(CSc2nc3ccncc3n2Cc2ccc(F)cc2)cc1`?
PI5P4K alpha inh: 0; PGK inhibitor: inactive; PI4K2A inh: -1; Tb PFK inh-1: inconclusive; Pin1 inhibitor: 7%; TbPFK ATP: inconclusive; Tb PFK inh-2: inconclusive

Results for Cc1ccc(/C=C2/C(=O)NC(=O)N(C)C2=O)cc1 ?
PI5P4K alpha inh: -2; PGK inhibitor: -3%; PI4K2A inh: -20; Tb PFK inh-1: -3%; Pin1 inhibitor: 1%

Results for COCCOCCO ?
PI4K2A inh: inactive

Results for O=C1NC(=S)NC(=O)C1=Cc1c(Cl)cccc1Cl ?
PI5P4K alpha inh: inconclusive; PGK inhibitor: 2%; PI4K2A inh: -3; Pin1 inhibitor: 0%

How did CC(N)c1cccc(Cl)c1Cl (stereo not drawn) do in these assays?
PI4K2A inh: 4

How did COc1cccc(NC(=O)C2CCN(S(=O)(=O)c3cc(-c4noc(C)n4)ccc3C)CC2)c1 do in these assays?
PGK inhibitor: -2%; PI4K2A inh: -3; Pin1 inhibitor: inconclusive

Results for Clc1ccc(CN2C3=NCCCN3c3ccccc32)cc1 ?
PI5P4K alpha inh: -5; PGK inhibitor: -6%; PI4K2A inh: 6; Tb PFK inh-1: 15µM*; Pin1 inhibitor: -4%; TbPFK ATP: 24µM*; Tb PFK inh-2: 30µM*
